Screens (PubChem)
Compounds with a hit are over-represented: about 9% of the library has one in this group of screens.
ALOX12 inh: blocks human arachidonate 12S-lipoxygenase. P18054. purified 12hLO, xylenol orange hydroperoxide absorbance. Potency, µM (highest dose often 108 µM), without a hit: top-dose activity change, negative = inhibition, actives largely listed as inhibitors. 580,000 tested, 1.1% active; further: on the % scale 0 is the no-effect control and ±100 the full control effect
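Hydroperoxide product was detected by ferrous iron/xylenol orange as the 573 to 405 nm absorbance ratio. Arachidonic acid at 40 uM (final) was turned over for 30 min at room temperature by 150 nM human 12hLO, pH 7.0 Hepes buffer, after 15 min compound preincubation.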
BAZ2B inh: inhibitors of human BAZ2B bromodomain | Q9UIF8 | AlphaScreen BAZ2B-H3K14Ac peptide displacement | Potency, µM (titrated, usually from 114 µM), for inactives: at the top dose activity change, negative = inhibition, most hits filed as inhibitors | 360,000 tested, 4.4% active; further: on the % scale 0 is the no-effect control and ±100 the full control effect; nearly all actives have a fitted effect of over 60% in size
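BAZ2B (50 nM) with biotin-H3(5-23)K14Ac peptide (50 nM) in PBS pH 7.4, 0.01% Tween-20, preformed 30 min, then compound 30 min at room temperature; top concentration 110uM. AlphaScreen streptavidin donor/nickel chelate acceptor beads (10 ug/mL final), 20 min dark, signal read.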
HP1b chromo inh: inhibitors of HP1-beta chromodomain binding to methylated histone tails; 390,000 tested, 0.56% active; AID 540317; Potency, µM (highest dose often 114 µM), without a hit: at the top dose activity change, negative = inhibition, actives largely listed as inhibitors; AlphaScreen HP1-beta / biotin-H3K9me3 peptide binding; P83916; further: nearly all actives have a fitted effect of over 70% in size
Target sequence (P83916 whole entry, looked up): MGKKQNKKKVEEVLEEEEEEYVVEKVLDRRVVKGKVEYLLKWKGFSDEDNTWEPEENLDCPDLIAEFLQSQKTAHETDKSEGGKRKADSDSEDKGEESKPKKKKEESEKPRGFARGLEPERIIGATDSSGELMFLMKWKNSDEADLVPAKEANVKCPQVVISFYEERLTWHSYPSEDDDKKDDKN
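AlphaScreen: HP1-beta (50 nM) preformed 30 min with biotin-H3(1-18)K9me3 peptide (50 nM) in PBS pH 7.4, 0.01% Tween-20. Compound added for 30 min at RT, then streptavidin donor/nickel chelate acceptor beads (10 ug/mL) for 30 min.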
PLK1 PBD inh: PLK1 (human) polo-box domain binding inhibition; 360,000 tested, 2.8% active; Potency, µM, inactives show max response, negative = inhibition, usual class: inhibitors; Plk1 PBD binding of FITC phosphopeptide, fluorescence polarization; further: series mostly up to about 57 µM; on the % scale 0 is the no-effect control and ±100 the full control effect; nearly all actives have a fitted effect of over 65% in size
JMJD2A Tudor: inhibitors of human JMJD2A Tudor domain. O75164. AlphaScreen JMJD2A-Tudor / H3K4me3 peptide binding. AID 504339. 390,000 tested, 4.4% active. Potency, µM (highest dose often 114 µM), without a hit: at the top dose activity change, negative = inhibition, most hits filed as inhibitors; further: on the % scale 0 is the no-effect control and ±100 the full control effect; nearly all actives have a fitted effect of over 50% in size
G9a block: blocks human histone lysine methyltransferase G9a. Q96KQ7. G9a H3K9 monomethylation, AlphaScreen, 2 h. Potency, µM (titrated, usually from 102 µM), for inactives: top-dose activity, negative = inhibition, hits mostly inhibitors. 350,000 tested, 8.8% active; further: on the % scale 0 is the no-effect control and ±100 the full control effect; nearly all actives have a fitted effect of over 75% in size
Target sequence (Q96KQ7 913-1193 limits assumed): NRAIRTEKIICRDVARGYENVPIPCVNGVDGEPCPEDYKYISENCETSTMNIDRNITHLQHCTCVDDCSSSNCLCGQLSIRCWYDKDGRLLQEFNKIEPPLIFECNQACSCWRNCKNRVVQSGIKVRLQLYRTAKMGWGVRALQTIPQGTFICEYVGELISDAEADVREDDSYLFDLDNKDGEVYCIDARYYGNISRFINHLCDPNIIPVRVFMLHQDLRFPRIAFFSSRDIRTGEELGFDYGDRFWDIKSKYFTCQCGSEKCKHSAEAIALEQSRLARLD
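G9a (20 nM) was preincubated 15 min with compound, then reacted 2 h at room temperature with 500 nM biotin-H3K9 peptide and 20 µM SAM. Monomethyl-H3K9 detected by AlphaScreen using anti-H3K9me1 antibody.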
Active calls of the source: *; i = inactive; ? = inconclusive; . = not tested or not shown; ! = not confirmed by another sample; [ ] = remark or other dose. The call rests on the fitted dose curve; in most records, active means well fitted curve in the direction sought with a large enough effect; inconclusive means small, poorly fitted or top-dose-only effect, or another doubt; inactive means no such curve, though single readings can be large; an effect the other way counts as inactive or inconclusive. Potency means the concentration at half of the fitted maximal effect.

SMILES | ALOX12 inh | BAZ2B inh | HP1b chromo inh | PLK1 PBD inh | JMJD2A Tudor | G9a block
Cc1cc(C(=O)CSc2ccc3c(c2)OCCO3)c(C)n1C1CC1 | -21% | 79µM* | -15% | -11% | -26% | ?
O=C1CCCC2=C1C1O[C@](c3ccsc3)(Cc3c1ccc1ccccc31)O2 | . | 0%[22.9 µM] | . | . | . | -22%[2.33 µM]
COc1cc(NCc2ccc3nc(N)nc(N)c3c2C)cc(OC)c1OC | ? | . | . | . | . | 10µM*
O=C(COC(=O)/C=C/c1cc(Br)ccc1F)Nc1ccc2[nH]c(=O)[nH]c2c1 | -27% | 0% | 20% | 5% | -6% | ?
S=C1NNC2(NN1)C1CC3CC(C1)CC2C3 | ? | -31% | 22% | -4% | ? | 8.9µM*
CC(C)(O)C#Cc1ccc(C(=O)N2CCN(Cc3ccccc3)CC2)cc1 | 19% | . | . | . | . | .
O=S(=O)(c1ccc(Cl)cc1)N1CCN(Cc2ccc(O)c3ncccc23)CC1 | -15% | 32µM* | 26% | -11% | 56µM* | -38%
CN1CCN(C(=O)c2ccc(NS(=O)(=O)c3cccc([N+](=O)[O-])c3)cc2)CC1 | -17% | 3% | -4% | -30% | -13% | 45µM*
COC(=O)c1[nH]c2ccc(C)cc2c1NC(=O)CN1CCc2cc(OC)c(OC)cc2C1 | -9% | ? | 16% | -1% | -26% | 50µM*
Cc1cc(C(=O)N2CCCC(N3CCN(c4ccc(F)cc4)CC3)C2)c(C)o1 (configuration not stated) | -18% | ? | 1% | 27µM* | ? | -15%
Cc1ccc(CN2C(=O)N/C(=C\c3ccc(N4CCOCC4)cc3)C2=O)cc1 | 6% | -11% | 19% | 2% | -9% | -2%[59 µM]
O=C(Cc1ccc(Cl)cc1)NNC(=O)c1cnccn1 | 1% | 6% | 9% | 30µM* | 50µM* | ?
CCOC(=O)C(CC)Sc1nc2c(c(=O)[nH]c(=O)n2C)n1C/C=C(/C)Cl (configuration not stated) | ? | -3% | -11% | 2.7µM* | 18µM* | ?
CCCNC(=O)Nc1ccc(NC(C)=O)cc1 | -5% | -18% | 1% | 11µM* | ? | -22%
COc1cccc(NC(=O)C2(C)CCCc3cnc(N(C)C)nc32)c1 (configuration not stated) | 6%[176 µM] | . | . | . | . | .
COc1cccc(-c2nc(=S)c3c(n2Cc2ccco2)CCCC3)c1 | 11% | 0% | 47% | -28% | 19% | 1%[59 µM]
CCOCCCn1c(SCc2nc3sc(C(=O)O)c(C)c3c(=O)[nH]2)nnc1-c1ccc(Cl)cc1 | -23% | -35% | 37% | -1% | ? | 20µM*
COc1cc(CC(=O)N2CCN(S(=O)(=O)c3ccc(C(C)C)cc3)CC2)cc(OC)c1OC | -4% | . | . | -14% | . | .
COc1cc2c(cc1OC)CN(c1nc(CN3CCOCC3)nc3sc4c(c13)CCC(C)C4)CC2 (configuration not stated) | 16% | 32µM* | ? | -3% | 25µM* | 14µM*
CCOc1ccc(OCCCCNC(C)(C)C)cc1 | ? | 50µM* | -5% | -15% | 35µM* | 22µM*
O=C(CCCN1C(=O)/C(=C/c2ccco2)SC1=S)Nc1cccc(C(=O)O)c1 | ? | 45µM* | ? | -27% | ? | .
O=C(CSc1ccc2nnc(-c3ccc(F)cc3)n2n1)NCc1ccco1 | ? | 12% | 22% | -24% | -13% | 8.9µM*
CC[N+](C)(CC)CC(O)COCC1COc2ccccc2O1 (configuration not stated) | ? | 5% | 0% | -19% | -23% | 6.3µM*
O=[N+]([O-])c1ccc(N/N=C/c2cccc(O)c2O)c(S(=O)(=O)N2CCOCC2)c1 | ? | ? | 1% | -4% | -21% | 35µM*
O=C(O)c1cc([N+](=O)[O-])ccc1NCCc1ccccc1 | 2% | ? | -9% | 2% | ? | .
SMILES | ALOX12 inh | BAZ2B inh | HP1b chromo inh | PLK1 PBD inh | JMJD2A Tudor | G9a block
Cc1ccc2[nH]c3nc(SCCN4CCOCC4)nnc3c2c1 | ? | 1% | 23% | ? | -9% | ?
CCC(=O)Nc1ccc2c(c1)ncn2-c1ccccc1OC | ? | 14% | 24% | -11% | -23% | 45µM*
CCOc1ccc(-n2nnnc2SCC(=O)c2ccccc2)cc1 | 0% | 6% | 55% | -1% | 4% | -4%
CCn1c(COc2cccc(OC)c2)nnc1SCC(=O)NC1CCCC1 | -11% | -2% | 44% | 7% | 0% | -18%
CC(C)CN(C(=O)CSc1nc2ccccc2[nH]1)c1c(N)n(Cc2ccccc2)c(=O)[nH]c1=O | 2% | . | . | -8% | . | .
Cc1nc(N2CCN(C(=O)c3ccco3)CC2)nc2c1C(=O)CC(C)C2 (configuration not stated) | -29% | -9% | 41% | -1% | -6% | 1%
COC(=O)c1ccc2c(=O)n(Cc3ccc(C(=O)NCCCN4CCOCC4)cc3)c(=S)[nH]c2c1 | 7% | -14% | 25% | -21% | -16% | ?
CCOC(=O)N1CCN(c2c(NCCCN(CC)c3cccc(C)c3)c(=O)c2=O)CC1 | 0% | 1% | -17% | -14% | -24% | 14µM*
COCCNC(=O)c1cccc(OC2CCN(Cc3ccc(F)cc3OC)CC2)c1 | 0% | 12% | 18% | -2% | -12% | .
CC1(C)Cc2c(C#N)c(N3CCN(C(=O)c4ccccc4)CC3)nc(Cc3ccccc3)c2CO1 | 0% | 2% | 13% | -7% | -14% | -5%[59 µM]
O=C(Nc1ccc(N2CCOCC2)cc1)Nc1ccc2nc(-c3ccco3)c(-c3ccco3)nc2c1 | ? | 5% | -17% | ? | ? | 1.8µM*
C/C(CCN1CCc2nc(-c3ccccc3)c(-c3ccccc3)cc2C1)=N\OC[C@@H](C)[C@H](OCc1ccccc1)C(C)C | . | -22% | 13% | -9% | -27% | 45µM*
CCC(=O)NC(=S)Nc1cccc(Cl)c1N1CCCCC1 | 0% | 3% | 15% | -5% | -12% | -1%
CCOC(=O)CSc1nc2sc3c(c2c(=O)[nH]1)CC(C)(CC)OC3 (configuration not stated) | ? | 4% | 23% | -23% | -7% | 32µM*
C/C(=N\NC(=S)NC1CCCCC1)c1ccc(O)cc1 | ? | ? | ? | 17µM* | ? | 35µM*
COC(=O)C1=NN(N=O)C2(CC(=O)N(c3cc(C)cc(C)c3)C2=O)C1 (configuration not stated) | ? | -2% | 36% | -26% | ? | 14µM*
CCOC(=O)c1c(NC(=O)c2cc(-c3cccc(Cl)c3)on2)sc(C(C)=O)c1C | ? | 1% | 71µM* | . | -12% | 14µM*
